What all share (assay): yeast three-hybrid, YBZ-1, SC-Leu-His + 0.5 mM 3-AT, 4 days
What all share (settings): tags: N-Gal4 AD-HA kept; label: inside an RPR1-promoter hybrid RNA with tandem MS2 sites; ssRNA

One assay has as its target PUM1 PUF domain R7-RRE (Homo sapiens, UniProt Q14671 828-1176, S1079R;N1080R). An outline of the steps:
(§1)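 The interaction score is the logarithmic change in variant frequency from input to selection. It uses log2, with a pseudocount of 1 for absent variants, and frequencies came from PCR-amplified, Illumina-sequenced repeat regions. The libraries were Pumilio-1 PUF domains randomized at the three base-contacting residues per repeat, co-expressed with matching RNA elements in strain YBZ-1 (LexA–MS2 coat fusion, HIS3 reporter). Plating lasted four days on SC-Leu (input) or SC-Leu-His + 0.5 mM 3-AT (selection).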

The target of another assay is PUM1 PUF domain R7-RWP (Homo sapiens, UniProt Q14671 828-1176, S1079R;N1080W;E1083P). An outline of the steps:
as §1

The target of a further assay is PUM1 PUF domain R3-DYA (Homo sapiens, UniProt Q14671 828-1176, C935D;R936Y;Q939A). An outline of the steps:
as §1

A further assay deals with T1, PUM1 PUF domain R6-DFQ (Homo sapiens, UniProt Q14671 828-1176, N1043D;Y1044F).
T1 sequence: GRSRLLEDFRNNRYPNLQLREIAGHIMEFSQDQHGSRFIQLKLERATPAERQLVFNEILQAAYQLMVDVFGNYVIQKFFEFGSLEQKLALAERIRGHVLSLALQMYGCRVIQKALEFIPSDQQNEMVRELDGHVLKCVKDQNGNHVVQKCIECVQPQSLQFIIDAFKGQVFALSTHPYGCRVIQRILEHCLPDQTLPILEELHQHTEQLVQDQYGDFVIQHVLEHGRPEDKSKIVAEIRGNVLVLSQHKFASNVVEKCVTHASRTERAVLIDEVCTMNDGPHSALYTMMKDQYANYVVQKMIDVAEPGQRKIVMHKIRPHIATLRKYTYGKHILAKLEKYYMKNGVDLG
An outline of the steps:
as §1

A further assay has as its target T2, PUM1 PUF domain R6-QHR (Homo sapiens, UniProt Q14671 828-1176, N1043Q;Y1044H;Q1047R).
T2 sequence: T1 sequence with D216Q, F217H, Q220R
The gist of the method: as §1

In a further assay the target is T3, PUM1 PUF domain R6-FWK (Homo sapiens, UniProt Q14671 828-1176, N1043F;Y1044W;Q1047K).
T3 sequence: T1 sequence with D216F, F217W, Q220K
An outline of the steps:
as §1

A further assay deals with T4, PUM1 PUF domain R6-QWR (Homo sapiens, UniProt Q14671 828-1176, N1043Q;Y1044W;Q1047R).
T4 sequence: T1 sequence with D216Q, F217W, Q220R
An outline of the steps: as §1

A further assay deals with PUM1 PUF domain R8-KRS (Homo sapiens, UniProt Q14671 828-1176, N1122K;Y1123R;Q1126S). The gist of the method: as §1
For another assay, the target named is PUM1 PUF domain R5-KDR (Homo sapiens, UniProt Q14671 828-1176, C1007K;R1008D;Q1011R). An outline of the steps: as §1
The target of a further assay is PUM1 PUF domain R5-RMD (Homo sapiens, UniProt Q14671 828-1176, C1007R;R1008M;Q1011D). The gist of the method: as §1
The next assay addresses PUM1 PUF domain R5-KSG (Homo sapiens, UniProt Q14671 828-1176, C1007K;R1008S;Q1011G). The gist of the method: as §1
The target of another assay is T5, PUM1 PUF domain R6-VYC (Homo sapiens, UniProt Q14671 828-1176, N1043V;Q1047C).
T5 sequence: T1 sequence with D216V, F217Y, Q220C
The gist of the method:
as §1

For another assay, the target named is PUM1 PUF domain R4-EHF (Homo sapiens, UniProt Q14671 828-1176, N971E;Q975F). An outline of the steps:
as §1

For another assay, the target named is PUM1 PUF domain R2-PYE (Homo sapiens, UniProt Q14671 828-1176, N899P;Q903E). The gist of the method: as §1

Changes are numbered by the printed parent chain.

As to “GGCUAGAACUAGUGGAUCCCCCGGCGCCCGGCGGCUCGAGCCCGGGUAAGUCUAAAUAGUCUGCAUGCCGCCGGGCGCCAUGCCUGCAGGUCGACUCUAGAAAACAUG”, the figures for the binding signal with PUM1 PUF domain R7-RRE and with PUM1 PUF domain R7-RWP were 3.75 log2 enrichment (interaction score) and 4.98 log2 enrichment (interaction score), respectively.
Take “GGCUAGAACUAGUGGAUCCCCCGGCGCCCGGCGGCUCGAGCCCGGGUAAGUGUAAGUAGUCUGCAUGCCGCCGGGCGCCAUGCCUGCAGGUCGACUCUAGAAAACAUG”: the binding signal in the assay with PUM1 PUF domain R3-DYA is 1.16 log2 enrichment (interaction score).
Turning to “GGCUAGAACUAGUGGAUCCCCCGGCGCCCGGCGGCUCGAGCCCGGGUAAGUGUAAAUAGUCUGCAUGCCGCCGGGCGCCAUGCCUGCAGGUCGACUCUAGAAAACAUG”, the binding signal with PUM1 PUF domain R3-DYA is 5.02 log2 enrichment (interaction score); in the assay with PUM1 PUF domain R6-DFQ, 8.15 log2 enrichment (interaction score); with PUM1 PUF domain R6-QHR, 6.41 log2 enrichment (interaction score); with PUM1 PUF domain R6-FWK, 2.07 log2 enrichment (interaction score); in the assay with PUM1 PUF domain R6-QWR, 2.53 log2 enrichment (interaction score); with PUM1 PUF domain R8-KRS, 1.29 log2 enrichment (interaction score).
For the sequence “GGCUAGAACUAGUGGAUCCCCCGGCGCCCGGCGGCUCGAGCCCGGGUAAGUGUCAAUAGUCUGCAUGCCGCCGGGCGCCAUGCCUGCAGGUCGACUCUAGAAAACAUG”, the binding signal was 4.77 log2 enrichment (interaction score) in the assay with PUM1 PUF domain R5-KDR, 4.23 log2 enrichment (interaction score) with PUM1 PUF domain R5-RMD and 3.24 log2 enrichment (interaction score) with PUM1 PUF domain R5-KSG.
Consider “GGCUAGAACUAGUGGAUCCCCCGGCGCCCGGCGGCUCGAGCCCGGGUAAGUGUUAAUAGUCUGCAUGCCGCCGGGCGCCAUGCCUGCAGGUCGACUCUAGAAAACAUG”, for which the binding signal with PUM1 PUF domain R5-KDR is 2.77 log2 enrichment (interaction score); with PUM1 PUF domain R5-KSG it was 2.98 log2 enrichment (interaction score).
For the sequence “GGCUAGAACUAGUGGAUCCCCCGGCGCCCGGCGGCUCGAGCCCGGGUAAGUGAAAAUAGUCUGCAUGCCGCCGGGCGCCAUGCCUGCAGGUCGACUCUAGAAAACAUG”, the binding signal with PUM1 PUF domain R6-VYC was 6.26 log2 enrichment (interaction score).
For “GGCUAGAACUAGUGGAUCCCCCGGCGCCCGGCGGCUCGAGCCCGGGUAAGUGUAUAUAGUCUGCAUGCCGCCGGGCGCCAUGCCUGCAGGUCGACUCUAGAAAACAUG”, the binding signal in the assay with PUM1 PUF domain R4-EHF is 5.95 log2 enrichment (interaction score).
Regarding “GGCUAGAACUAGUGGAUCCCCCGGCGCCCGGCGGCUCGAGCCCGGGUAAGUGUAAAAAGUCUGCAUGCCGCCGGGCGCCAUGCCUGCAGGUCGACUCUAGAAAACAUG”, the binding signal in the assay with PUM1 PUF domain R2-PYE was 5.7 log2 enrichment (interaction score).
For “GGCUAGAACUAGUGGAUCCCCCGGCGCCCGGCGGCUCGAGCCCGGGUAAGUGCAAAUAGUCUGCAUGCCGCCGGGCGCCAUGCCUGCAGGUCGACUCUAGAAAACAUG”, in the assay with PUM1 PUF domain R6-QWR, the binding signal was 2.4 log2 enrichment (interaction score).
As for “GGCUAGAACUAGUGGAUCCCCCGGCGCCCGGCGGCUCGAGCCCGGGUAAGCGUAAAUAGUCUGCAUGCCGCCGGGCGCCAUGCCUGCAGGUCGACUCUAGAAAACAUG”, the binding signal with PUM1 PUF domain R8-KRS is 3.28 log2 enrichment (interaction score).

The values above are taken from article PMC8384837, “Expanding the binding specificity for RNA recognition by a PUF domain”.
